From PubChem BioAssay
HSF1 activator: increases HSF-1 driven luciferase reporter signal. NIH3T3-HGL HSF-1 luciferase reporter, MG132, 8 h; 100% = twice DMSO control signal. activation, % at 9 µM. actives 1.7% (n = 300,000). AID 504408;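 active means mean replicate activation of at least 50% with a set share of replicates each reaching 50%; inconclusive means only one of those two conditions met; inactive means mean below 50% and too few replicates reaching it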;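 further: 0% = median of the neutral control wells and 100% = twice that signal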
Platelet DG rel: platelet dense granule release activity; human platelet-rich plasma, SFLLRN dense granule ATP release, luminescence; inhibition, %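 (compounds screened at 7.5 µM in platelet-rich plasma)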; actives 0.22% (n = 300,000); AID 1663;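 active means mean replicate score, as percent of positive control, at or above 50; inconclusive means mean below 50 but at least one replicate at or above 50; inactive means mean and every replicate below 50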
HSF1 inh: HSF1 inhibition | actives 0.77% (n = 300,000) | activity change, negative = inhibition, % at 7.5 µM (by protocol) | NIH3T3-HGL HSE-luciferase, MG132-induced, luminescence 8 h; stronger effect = lower value;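 active means more than half of replicate wells show activity change below -50%, luminescence cut by over half; inconclusive means some wells, but at most half, below -50%; inactive means no replicate well below -50%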;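 further: luciferase reports HSF-1 transcriptional activity via heat shock element; 0% = median of DMSO wells and -100% = zero luminescence signal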
HSP90 inh: HSP90 refolding inhibition in rabbit reticulocyte lysate | luciferase refolding luminescence, 3 h | inhibition, % at 5.6 µM | actives 0.91% (n = 290,000) | AID 1789;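 active means inhibition above the screen-wide mean plus 3 SD, computed separately per campaign, cut at about 16% in these data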;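 further: 0% = DMSO wells and 100% = 60 µM geldanamycin wells; inhibitors lower the luminescence because luciferase stays unfolded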
dFosB activator: activators of mouse delta FosB homodimer. P13346. purified delta FosB, TAMRA-CDK5 oligo fluorescence polarization; percent of positive-control signal above neutral wells. activation, % at 25 µM. actives 0.99% (n = 340,000). AID 493131;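 active means mean activation above about 17%, with every replicate also reaching it, limit read from the data, passing the limit was not always enough; inconclusive means only one of the two conditions met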
Target sequence (P13346 whole entry, looked up): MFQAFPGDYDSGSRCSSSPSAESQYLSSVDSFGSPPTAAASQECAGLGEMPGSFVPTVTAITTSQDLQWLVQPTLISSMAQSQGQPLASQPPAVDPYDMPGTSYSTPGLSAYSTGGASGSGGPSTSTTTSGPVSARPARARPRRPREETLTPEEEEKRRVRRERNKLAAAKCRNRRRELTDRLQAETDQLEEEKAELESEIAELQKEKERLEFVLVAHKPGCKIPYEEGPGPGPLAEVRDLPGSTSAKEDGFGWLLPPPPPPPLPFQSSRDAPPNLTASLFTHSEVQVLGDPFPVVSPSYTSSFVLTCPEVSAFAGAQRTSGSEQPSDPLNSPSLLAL
MPTP inh: inhibitors of mitochondrial permeability transition pore; AID 602449; isolated mouse mitochondria, Ca2+ swelling absorbance, 30 min; inhibition, % at 10 µM; actives 1.4% (n = 360,000);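 active means inhibition of 50% or more, scaled per plate between neutral and stimulator controls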;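 further: 0% = DMSO wells given calcium and 100% = 1 mM EGTA wells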
Rh123 counter: membrane potential counter-screen of mitochondrial pore inhibitors; shares compounds with MPTP inh; actives 78% (n = 5,000); isolated mitochondria, Rhodamine 123 fluorescence; AID 624504; inhibition, % at 10 µM; in the data active means inhibition above about 22%;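 further: 0% = DMSO vehicle and 100% = positive control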
MPTP abs DR: dose response confirmation of mitochondrial permeability transition pore inhibitors; shares compounds with MPTP inh; isolated mitochondria swelling, absorbance; IC50, µM; actives 58% (n = 780); AID 651561; in the data active means IC50 below about 20 µM
MPTP cs DR: counter-screen for mitochondrial permeability transition pore inhibitors, dose response; shares compounds with MPTP inh; isolated mitochondria counterscreen, fluorescence read-out; IC50, µM; actives 49% (n = 780); AID 651564; in the data active means IC50 below about 80 µM
The depositor's hits bear a star; ? = inconclusive; / = no result given. A selection: hits, their analogues and other compounds. The true share with any hit is near 4.9%.

SMILES	HSF1 activator	Platelet DG rel	HSF1 inh	HSP90 inh	dFosB activator	MPTP inh	Rh123 counter	others
Cc1ccccc1NC(=S)NC(NC(=O)c1ccccc1C)C(Cl)(Cl)Cl (stereo unspecified)	8.1	4.0	-7.4	2.1	-7.9	78.5*	87.7*
CC(CN1CCN(C)CC1)OC(=O)c1cccc(F)c1 (stereo unspecified)	21.0	0.0	9.6	-1.2	-1.1	-0.6	/
O=C(NCCN1CCN(c2ccc([N+](=O)[O-])cc2)CC1)NCc1ccccc1	1.9	16.6	-9.2	2.2	-5.9	65.3*	76.4*
Cc1ccc(C(=O)/C=C/c2ccc(-c3ccccc3[N+](=O)[O-])o2)cc1	-0.9	3.4	1.9	-1.1	-13.6	0.9	/
Cc1cc(C(=O)CSc2nc3ccccc3c(=O)[nH]2)c(C)n1CC1CCCO1 (stereo unspecified)	58.8*	-0.6	22.3	-1.4	-4.9	80.8*	75.3*
Oc1ccc(Br)cc1/C=N/NC(=S)NCCc1ccccc1	16.3	-0.4	-3.1	-1.1	-2.0	5.5	/
N/N=C(/Cc1nc2ccccc2[nH]1)c1ccc([N+](=O)[O-])cc1	34.5	0.3	23.9	3.5	-2.8	0.1	/
CC(C)(C)c1ccc(OCCNC(=S)Nc2ccccc2)cc1	4.3	6.9	2.6	4.3	-10.7	92.5*	89.5*
CC(C)c1ccc(NC(=O)CNC(=O)Cn2ccc3ccccc3c2=O)cc1	-7.2	-3.1	-8.0	1.9	-4.7	1.3	/
CCOc1ccc(NC(=S)c2ccncc2)cc1	24.4	-9.3	16.3	-3.9	-12.0	55.9*	8.0	MPTP abs DR=18.9*;MPTP cs DR=31.4*
COc1ccc(N2C(=S)N(C(=O)c3ccccc3)C(=Nc3ccccc3)C2=Nc2ccccc2)cc1	33.7	1.6	24.3	-3.0	-5.4	0.8	/
CC1=C(C(=O)OC2CCCCC2)C(c2ccc(F)cc2)NC(=O)N1 (stereo unspecified)	-0.4	4.2	3.0	4.9	-13.7	1.9	/
O=C(NCc1ccc(F)cc1)Nc1cccc(Cl)c1	48.9	-1.3	20.5	1.6	-1.4	84.7*	92.5*
CSc1ccccc1OCc1cc(C(=O)NC2CCOC(C)(C)C2)no1 (stereo unspecified)	9.9	8.1	10.9	-1.0	-7.9	1.3	/
Cc1ccc(Cl)cc1N1CCN(S(=O)(=O)c2ccc3c(c2)CC(=O)N3C)CC1	-43.8	4.2	?	-1.7	-11.0	-0.9	/
COc1ccc(NS(=O)(=O)c2ccc(C(=O)N3CCCCCC3)cc2)cc1	/	/	/	/	-0.9	53.6*	57.4*
Cc1ccc(C(C)C)c(OCC(O)CN2CCc3ccccc3C2)c1 (stereo unspecified)	1.6	-8.2	0.3	1.2	-9.1	98.4*	91.5*
CC1(C)CN=C(N(C(=O)Nc2ccccc2)c2ccccc2F)S1	19.9	-1.7	-3.2	3.3	-7.0	1.5	/
Cc1ccc(S(=O)(=O)N2CCN(C(=O)CN3C(=O)c4ccc([N+](=O)[O-])cc4C3=O)CC2)c(C)c1	33.4	8.4	8.6	/	7.1	2.8	/
Fc1ccc(NC(=S)Nc2ccccc2OC(F)F)cc1Cl	2.4	-1.2	0.0	-6.8	-1.0	99.7*	75.8*
Cc1ccc(N2CC(C(=O)Nc3cccc(S(=O)(=O)N4CCOCC4)c3)CC2=O)cc1 (stereo unspecified)	/	/	/	/	/	-1.9	/
Cc1cc(Nc2ccc3c(c2)OCCO3)c2ccccc2n1	/	-12.1	/	-1.2	7.5	9.8	/
COC(=O)c1ccc(NC(=S)NC2CCc3ccccc32)cc1 (stereo unspecified)	-16.8	-9.1	-8.7	-4.7	6.5	80.0*	81.3*
O=C(C1=NN[C@@H]2C(=O)N(c3cccc(C(F)(F)F)c3)C(=O)[C@H]12)c1cnccn1	12.4	-5.2	-0.3	-0.6	-5.8	0.7	/
CC(c1ccco1)N(C(=O)Nc1ccc(Cl)cc1)c1ccccn1 (stereo unspecified)	-3.4	-1.0	5.7	1.1	-3.2	85.4*	98.3*
SMILES	HSF1 activator	Platelet DG rel	HSF1 inh	HSP90 inh	dFosB activator	MPTP inh	Rh123 counter	others
CN1CCC(OC(c2ccccc2)c2ccccc2)CC1	9.3	-3.5	-0.4	-0.6	1.3	1.2	/
CCCCCCn1c(NCC)nc2c1c(=O)n(C)c(=O)n2C	5.1	-2.3	-4.7	4.2	-5.9	55.9*	86.0*
O=C(NCCCCCCOC1=NS(=O)(=O)c2ccccc21)C(=O)Nc1ccccc1	23.8	4.9	8.6	-0.9	-0.8	73.0*	67.8*
Cc1c(NC(=S)Nc2ccc(Cl)cc2)c(=O)n(-c2ccccc2)n1C	9.0	-2.4	0.4	-2.3	-1.0	-1.8	/
Cc1cc(C)cc(NC(=S)NCCSc2ccc(Cl)cc2)c1	12.4	9.8	5.1	-2.3	-10.9	87.1*	97.6*
O=C(NCc1csc2ccccc12)Nc1cc(Cl)cc(Cl)c1	20.3	-2.0	-0.4	-5.2	-6.5	86.5*	75.6*
C[C@H]1CN=C(N(C)C)N1CC1CCC(C(C)(C)C)CC1 (stereo partly specified)	/	/	/	/	-9.4	1.9	/
CCc1ccc(NC(=O)CSc2nc3cc(C(=O)OC)ccc3c(=O)n2Cc2ccco2)cc1	-12.1	1.3	2.5	6.6	0.0	0.2	/
Cc1cc(N2CCCC2=O)cc(C)c1S(=O)(=O)NCCOc1ccc(C(C)(C)C)cc1	-5.7	-2.3	-1.0	-2.3	-8.7	104.6*	98.6*
Cc1cc(C)c2c(C)c(C(=O)NCc3ccncc3)oc2c1	7.9	2.9	-5.2	2.4	-5.4	4.4	/
COc1ccc2nc(C)cc(SCC(=O)N/N=C/c3cccc4ccccc34)c2c1	16.9	-20.2	7.7	-0.3	9.8	128.2*	-7.4	MPTP abs DR=>100;MPTP cs DR=>80
N#CCc1ccc(NC(=O)Nc2cccc(Cl)c2)cc1	24.9	-4.9	7.9	-4.1	-1.0	89.7*	106.9*
O=C(O)C1CC=CCC1C(=O)N1CCN(c2nc(-c3ccccc3)c3ccccc3n2)CC1 (stereo unspecified)	-24.1	7.8	-8.3	-0.9	-4.4	82.6*	-11.3	MPTP abs DR=10.3*;MPTP cs DR=>80
COc1ccccc1S(=O)(=O)Nc1cc(C)nn1-c1ccc(C)cc1	15.4	-6.3	0.9	5.5	-2.0	-0.3	/
O=C(Nc1ccccc1)Nc1cc(OCC(F)(F)F)cc(OCC(F)(F)F)c1	-27.4	-7.3	-2.5	1.4	-1.1	77.4*	63.0*
